Records with an inconclusive call do not appear. More than one record can exist for a structure, and the calls need not agree. Activity calls are given as the source filed them. Unless noted, calls come from the whole dose curve.

Here are results for 16 molecules from PubChem BioAssay (NCATS).

Test [1] can be described thus: Primary qHTS for Huh7 cytotoxicity: counterscreen for inhibitors of MERS-S pseudotyped particle cell entry (AID 1479147). For activity change, negative = cytotoxicity: % is set by controls: 0 for no effect and ±100 for the full control effect. The note with it: outcome: dose series up to 57.1 µM unless noted.
Test [2] is described as follows: Primary qHTS for inhibitors of MERS-S pseudo-typed particle cell entry (AID 1479149). Note: nearly all actives have a fitted effect of over 60% in size. Note: potency is the fitted concentration of half-maximal effect. The note with it: outcome: dose series up to 57.1 µM unless noted.
Test [3] can be described thus: Primary qHTS for Vero E6 cytotoxicity: counterscreen for inhibitors of SARS-S pseudo-typed particle cell entry (AID 1479150). For activity change, negative = cytotoxicity: % is set by controls: 0 for no effect and ±100 for the full control effect. Conditions: outcome: dose series up to 57.1 µM unless noted.
Test [4] can be described thus: Primary qHTS to identify inhibitors of SARS-CoV-2 cell entry (AID 1645846). Note: nearly all actives have a fitted effect of over 45% in size. Note: potency is the fitted concentration of half-maximal effect. The note with it: SARS-CoV-2 pseudovirus cell entry assay, luminescence; activity change, negative = inhibition: at 57.1 µM (top of the series) unless noted. In short, it runs like this:
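Data are normalized to wells receiving SARS-CoV-2-S pseudoparticles and those given bald particles. Entry signal was luciferase luminescence in stable hACE2 Expi293F cells, 48 hr post-infection, after 1 hr compound pretreatment.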

Test [5] in a line: qHTS Assay for Identifying Gametocytocidal Compounds (AID 743244; active = well fitted curve in the direction sought with a large enough effect; an effect the other way counts as inactive or inconclusive; note: potency is the fitted concentration of half-maximal effect). The note with it: P. falciparum 3D7 stage III-V gametocytes, alamarBlue, 72 h. In short, it runs like this:
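Stage III-V P. falciparum 3D7 gametocytes, 20,000 per well, were exposed to compounds for 72 h at 37C, 5% CO2. AlamarBlue was then added for 24 h and viability was read as fluorescence at Ex 525/Em 598 nm.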

A short description of test [6]: Cytotoxicity counterscreen for inhibitors of SARS-CoV-2 cell entry (AID 1645845). For activity change, negative = cytotoxicity: % is set by controls: 0 for no effect and ±100 for the full control effect. Note: nearly all actives have a fitted effect of over 50% in size. Conditions: outcome: dose series up to 57.1 µM unless noted. In short, it runs like this:
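HEK293-ACE2 cells (Expi293F stably expressing human ACE2) seeded overnight, then compound for 1 h plus 48 h at 37C. Viability as ATP content by luminescence; normalized to wells with cells and media-only wells.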

The target of test [7] is Glutathione peroxidase 1 (Homo sapiens) (UniProt P07203). Put plainly: Primary qHTS Assay for Inhibitors of Recombinant Selenoprotein Glutathione Peroxidase 1 (GPX1) (AID 1845191; active = well fitted curve in the direction sought with a large enough effect; an effect the other way counts as inactive or inconclusive; note: % is set by controls: 0 for no effect and ±100 for the full control effect; nearly all actives have a fitted effect of over 65% in size). In short, it runs like this: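 GR-coupled assay: compounds preincubated 30 min at room temperature with GPX1, then reaction started with CHP; final 10 nM GPX1, 1 mM GSH, 0.5 mM CHP, 0.5 mM NADPH, 100 nM GR, 0.01% BSA, pH 7.5 Tris buffer. NADPH fluorescence (340/450 nm) read at 0 and 15 min.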

Test [8] concerns the target Phospholipid hydroperoxide glutathione peroxidase GPX4 (Homo sapiens) (UniProt P36969). Put plainly: Primary qHTS Assay for Inhibitors of Recombinant Selenoprotein Glutathione Peroxidase 4 (GPX4) (AID 1845192; active = well fitted curve in the direction sought with a large enough effect; an effect the other way counts as inactive or inconclusive; note: % is set by controls: 0 for no effect and ±100 for the full control effect; nearly all actives have a fitted effect of over 65% in size). In short, it runs like this: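 GR-coupled assay: recombinant GPX4 preincubated 30 min with compound at room temperature; final 200 nM GPX4, 1 mM GSH, 0.5 mM cumene hydroperoxide, 0.5 mM NADPH, 100 nM GR, 0.01% BSA, pH 7.5 Tris. NADPH fluorescence (340/450 nm) read at 0 and 15 min.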

Test [9] addresses Cytochrome P450 2C9 (Homo sapiens) (UniProt P11712). Put plainly: qHTS Assay for Inhibitors and Substrates of Cytochrome P450 2C9 (AID 883; active = well fitted curve in the direction sought with a large enough effect; an effect the other way counts as inactive or inconclusive; note: % is set by controls: 0 for no effect and ±100 for the full control effect; nearly all actives have a fitted effect of over 60% in size). In short, it runs like this: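 Human CYP2C9 (10nM) with Luciferin-H at 100uM (its KM) in 25mM KPO4; compound preincubated 10 min at 37C, then NADPH regeneration for 60 min at 37C. Luciferin read by luminescence after detection reagent; normalized to 57uM sulphaphenazole as full inhibition.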

For test [10], the target named is Cytochrome P450 2C19 (Homo sapiens) (UniProt P33261). Put plainly: qHTS Assay for Inhibitors and Substrates of Cytochrome P450 2C19 (AID 899; active = well fitted curve in the direction sought with a large enough effect; an effect the other way counts as inactive or inconclusive; note: % is set by controls: 0 for no effect and ±100 for the full control effect; nearly all actives have a fitted effect of over 60% in size). In short, it runs like this: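 5 nM human CYP2C19 with 10uM Luciferin-H EGE (at KM) in 50mM KPO4, compound preincubated 10 min at 37C, then NADPH regeneration for 60 min at 37C. Luciferin read by luminescence after detection reagent; normalized to 57uM ketoconazole as full inhibition.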

Test [11] has as its target Alpha-galactosidase (Coffea arabica) (UniProt Q42656). Put plainly: Counterscreen for Glucocerebrosidase Inhibitors: qHTS Assay for Coffee Bean alpha-Galactosidase at pH 5.9 (AID 998; active = well fitted curve in the direction sought with a large enough effect; an effect the other way counts as inactive or inconclusive;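 note: plate controls were uninhibited enzyme for no effect and no-enzyme basal signal for full effect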). In short, it runs like this:
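Green coffee bean enzyme (2 nM) with 4-methylumbelliferyl alpha-D-galactopyranoside (80 uM) in 50 mM citric acid, 0.005% Tween-20, pH 5.9, 20 min at room temperature; compounds 0.7 nM–77 uM. Stopped at pH 10, fluorescence Ex365/Em440; Hill-fit AC50.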

A short description of test [12]: Validation screen for inhibitors of Lassa infection (AID 463096). Note: % is set by controls: 0 for no effect and ±100 for the full control effect.
Test [13] in a line: Confirmatory qHTS for VERO E6 Cytotoxicity Assay: Counterscreen for SARS-CoV-2 CPE Assay (AID 1508605). Note: % is set by controls: 0 for no effect and ±100 for the full control effect; nearly all actives have a fitted effect of over 60% in size.
A short description of test [14]: Confirmatory qHTS for activators (rescue) of SARS-CoV-2 Cytopathic Effect (CPE) (AID 1508606). Note: potency is the fitted concentration of half-maximal effect; nearly all actives have a fitted effect of over 70% in size.
Test [15] is described as follows: Confirmatory qHTS to identify inhibitors of SARS-CoV-2 cell entry (AID 1645844). Note: potency is the fitted concentration of half-maximal effect; nearly all actives have a fitted effect of over 45% in size. In short, it runs like this:
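HEK293-ACE2 cells were pretreated 1 h with compound, then infected with MLV-based pseudoparticles bearing C-terminally truncated Wuhan-Hu-1 spike for 48 h at 37C; luciferase luminescence normalized to spike PP and bald PP wells.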

Sequence of Glutathione peroxidase 1 (Homo sapiens) (P07203 whole entry, looked up): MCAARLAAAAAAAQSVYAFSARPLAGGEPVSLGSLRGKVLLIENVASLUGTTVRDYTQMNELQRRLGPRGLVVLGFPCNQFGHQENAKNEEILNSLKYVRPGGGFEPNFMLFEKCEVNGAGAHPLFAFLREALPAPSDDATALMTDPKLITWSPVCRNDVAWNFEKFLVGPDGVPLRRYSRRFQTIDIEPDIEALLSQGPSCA
Sequence of Phospholipid hydroperoxide glutathione peroxidase GPX4 (Homo sapiens) (P36969 whole entry, looked up): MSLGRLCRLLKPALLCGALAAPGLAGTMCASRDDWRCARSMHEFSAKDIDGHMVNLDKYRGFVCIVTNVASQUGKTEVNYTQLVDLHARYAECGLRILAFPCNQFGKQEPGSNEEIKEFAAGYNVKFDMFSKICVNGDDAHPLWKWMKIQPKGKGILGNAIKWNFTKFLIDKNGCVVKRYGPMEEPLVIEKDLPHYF
Sequence of Alpha-galactosidase (Coffea arabica) (Q42656 whole entry, looked up): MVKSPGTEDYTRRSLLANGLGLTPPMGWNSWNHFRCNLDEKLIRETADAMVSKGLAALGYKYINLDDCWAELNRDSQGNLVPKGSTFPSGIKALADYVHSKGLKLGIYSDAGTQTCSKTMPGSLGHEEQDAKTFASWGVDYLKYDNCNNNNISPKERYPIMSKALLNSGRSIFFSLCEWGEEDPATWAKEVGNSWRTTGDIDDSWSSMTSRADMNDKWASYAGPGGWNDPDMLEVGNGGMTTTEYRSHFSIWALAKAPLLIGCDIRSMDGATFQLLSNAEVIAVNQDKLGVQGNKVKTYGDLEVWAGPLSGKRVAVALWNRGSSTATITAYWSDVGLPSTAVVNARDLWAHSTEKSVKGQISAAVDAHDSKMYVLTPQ
Sequence of Cytochrome P450 2C9 (Homo sapiens) (P11712 whole entry, looked up): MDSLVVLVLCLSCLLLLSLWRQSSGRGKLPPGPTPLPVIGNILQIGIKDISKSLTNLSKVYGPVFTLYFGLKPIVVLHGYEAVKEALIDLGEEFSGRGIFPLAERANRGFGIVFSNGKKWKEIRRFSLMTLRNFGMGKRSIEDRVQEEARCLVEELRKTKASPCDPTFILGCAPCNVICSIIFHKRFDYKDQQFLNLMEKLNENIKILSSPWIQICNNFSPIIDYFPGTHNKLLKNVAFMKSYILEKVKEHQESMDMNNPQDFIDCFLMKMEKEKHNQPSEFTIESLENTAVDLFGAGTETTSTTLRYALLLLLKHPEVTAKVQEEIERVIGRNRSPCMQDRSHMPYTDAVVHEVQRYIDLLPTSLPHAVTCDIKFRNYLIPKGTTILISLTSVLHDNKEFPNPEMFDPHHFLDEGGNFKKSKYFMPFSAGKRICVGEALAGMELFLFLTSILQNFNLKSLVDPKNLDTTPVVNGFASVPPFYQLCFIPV
Sequence of Cytochrome P450 2C19 (Homo sapiens) (P33261 whole entry, looked up): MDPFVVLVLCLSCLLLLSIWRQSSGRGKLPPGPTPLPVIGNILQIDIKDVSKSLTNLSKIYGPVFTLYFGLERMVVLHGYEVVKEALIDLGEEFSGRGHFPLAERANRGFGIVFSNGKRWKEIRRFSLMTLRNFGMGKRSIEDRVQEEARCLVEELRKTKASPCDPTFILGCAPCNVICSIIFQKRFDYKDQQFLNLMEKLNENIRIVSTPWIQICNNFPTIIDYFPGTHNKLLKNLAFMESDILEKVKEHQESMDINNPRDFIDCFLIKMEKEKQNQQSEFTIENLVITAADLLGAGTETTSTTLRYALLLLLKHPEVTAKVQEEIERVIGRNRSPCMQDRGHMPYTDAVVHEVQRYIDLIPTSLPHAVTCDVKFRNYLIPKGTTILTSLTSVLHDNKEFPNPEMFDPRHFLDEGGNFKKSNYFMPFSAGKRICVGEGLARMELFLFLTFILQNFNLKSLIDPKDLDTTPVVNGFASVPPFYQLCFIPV

As to `COc1cc(C[C@@H]2NCCc3cc(O)c(O)cc32)cc(OC)c1OC`, the Potency result in test [1], in test [2] and in test [3] was “inactive” throughout. In addition, the activity change, negative = inhibition in test [4] is -18.7%.

Consider `CCCC(CCC)C(=O)OC1C[C@H]2CC[C@@H](C1)[N+]2(C)C` (stereo not given in full), for which the Potency in test [5] was 10 µM (active). Besides, the Potency result in [1], in test [2], in [3] and in test [6] was “inactive” throughout.

`Cc1nn(C)c2c1C(c1ccccc1F)=NCC(=O)N2C`: the Potency result in test [1], in test [3], in test [6], in [7] and in test [8] was “inactive” in each case. Also, the Potency in test [2] is 22.4 µM (active).

Consider `Cc1c(Cl)c(C)[n+]([O-])c(Cl)c1-c1noc(-c2cc(O)c(O)c([N+](=O)[O-])c2)n1`, for which the Potency result in test [1], in [2] and in [3] was “inactive” each time. Further, the Potency in [4] is 14.1 µM (active).

Regarding `O=C1CSC2(CCN(CCCN3c4ccccc4Sc4ccc(Cl)cc43)CC2)N1`, the Potency result in [1] and in [3] was “inactive” in each case.

For the molecule `CC(C)(S)[C@H](N)C(=O)O`, the outcome in [1] and in test [2] was “inactive [at 5.34 µM]” throughout. Moreover, the activity change, negative = cytotoxicity in [3] is 0.739% [at 5.34 µM] (inactive). Also, the activity change, negative = inhibition in test [4] is -28.5% [at 5.25 µM].

For `CCN1C[C@@]2(COC)C3[C@@H](OC)C4[C@@H]1[C@@]3(C1C[C@]3(O)[C@H](OC(=O)c5ccccc5)C1[C@]4(OC(C)=O)[C@@H](O)[C@@H]3OC)[C@@H](OC)C[C@H]2O` (stereo not given in full), the Potency entry in [1], in [2], in test [3], in test [6], in test [7] and in [8] was “inactive” each time.

For `C=C[C@]1(C)C[C@@H](OC(=O)CSC2C[C@H]3CC[C@@H](C2)N3C)C2(C)[C@H](C)CCC3(CCC(=O)[C@H]32)[C@@H](C)[C@@H]1O` (stereo not given in full), the Potency result in test [1] and in [3] was “inactive” throughout.

For the molecule `C[C@H]1CC[C@@H]2[C@@H](C)[C@H]3[C@H](C[C@H]4[C@@H]5CC=C6C[C@@H](O[C@@H]7O[C@H](CO)[C@H](O)[C@H](O[C@@H]8O[C@H](CO)[C@@H](O)[C@H](O)[C@H]8O)[C@H]7O[C@@H]7O[C@@H](C)[C@H](O)[C@@H](O)[C@H]7O)CC[C@]6(C)[C@H]5CC[C@]34C)N2C1`, the Potency result in test [1] and in [2] was “inactive” in each case. Moreover, the Potency in test [4] was 20 µM (active).

Take `COc1ccc(CNc2nc(N3CCC[C@H]3CO)ncc2C(=O)NCc2ncccn2)cc1Cl`: the Potency result in test [1], in [2], in [3] and in test [4] was “inactive” each time.

As for `Cc1c(O)c(=O)ccn1C`, the activity change, negative = inhibition is 39.1% [at 11.4 µM] (inactive) in test [9] and -14.9% [at 114 µM] in [4]. Moreover, in test [10], the activity, negative = inhibition is 86.4% [at 11.4 µM] (inactive). Also, the Potency entry in [1], in test [2] and in test [3] was “inactive” throughout.

Turning to `C=CCNc1c(O)cc2c(O)c1C[C@@H](C)C[C@H](OC)[C@H](O)[C@@H](C)/C=C(/C)[C@H](OC(N)=O)[C@@H](OC)/C=C\C=C(\C)C(=O)N2`, the Potency entry in [1], in test [2] and in test [3] was “inactive” each time. For the same molecule, in test [4], the Potency is 3.16 µM (active). The activity change, negative = inhibition in test [4] was -94%.

Turning to `CC[N+](C)(C)Cc1ccccc1Br`, in test [11], the outcome was inactive. Moreover, the Potency result in test [12], in test [1], in [2] and in test [6] was “inactive” each time.

Take `CN1CC[C@H](CN2c3ccccc3Sc3ccccc32)C1`: the Potency result in test [1], in test [3] and in [13] was “inactive” each time. The Potency in test [14] is 11.2 µM (active); in [15], 3.41 µM (active); in test [4], 12.6 µM (active).

With `N#Cc1ccc2[nH]cc(CCCCN3CCN(c4ccc5oc(C(N)=O)cc5c4)CC3)c2c1`, the Potency result in test [13] was “inactive”.

Regarding `Cc1cc(-n2c(=O)[nH]c(=O)n(C)c2=O)ccc1Oc1ccc(S(=O)(=O)C(F)(F)F)cc1`, in [1], the Potency entry was “inactive”. Besides, the Potency in test [4] was 17.8 µM (active).
